# Screening data (PubChem)
# SENP6 block – SENP6 protease inhibitors, primary screen, biochemical, luminescence, uHTS; Sentrin-specific protease 6 (Homo sapiens), Q9GZR1; Recombinant SENP6 catalytic domain, aminoluciferin luminescence; inhibition, % at 10 µM; 330,000 compounds, 1.8% hits; AID 2599, 2010;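 active = inhibition above about 50% at the single tested dose, limit read from the data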;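 also: plate controls were DMSO wells with enzyme for no effect and DMSO wells lacking enzyme for full effect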
# SENP7 inh – SENP7 protease inhibitors, primary screen, biochemical, luminescence, uHTS; Sentrin-specific protease 7 (Homo sapiens), Q9BQF6; recombinant SENP7, Z-RLRGG-aminoluciferin luminescence, 40 min; inhibition, % at 5 µM; 330,000 compounds, 1.5% hits; AID 434973, 2010;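 active = inhibition above about 50% at the single test dose, limit read from the data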;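 also: plate controls were DMSO with enzyme for no effect and no enzyme buffer wells for full effect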
# Target sequence (Q9BQF6 706-1050 limits assumed): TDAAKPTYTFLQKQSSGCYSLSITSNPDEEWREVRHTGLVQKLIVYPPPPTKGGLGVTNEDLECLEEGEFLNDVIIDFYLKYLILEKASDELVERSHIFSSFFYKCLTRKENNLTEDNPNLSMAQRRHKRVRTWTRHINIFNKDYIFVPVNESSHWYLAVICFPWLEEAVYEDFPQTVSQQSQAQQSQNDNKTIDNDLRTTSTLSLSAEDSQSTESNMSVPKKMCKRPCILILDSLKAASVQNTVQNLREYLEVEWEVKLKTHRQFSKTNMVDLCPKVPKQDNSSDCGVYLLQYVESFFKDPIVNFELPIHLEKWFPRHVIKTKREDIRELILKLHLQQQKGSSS
# SENP8 block-1 – human SENP8 protease inhibitors, primary screen, biochemical, fluorescence, Nedd8 protein substrate, uHTS; Sentrin-specific protease 8 (Homo sapiens), Q96LD8; recombinant SENP8; inhibition, % at 20 µM; 360,000 compounds, 0.64% hits; in the data active = inhibition mostly above about 40%, no sharp cut-off; inactive = mostly below about 27%
# Target sequence (Q96LD8 whole entry, looked up): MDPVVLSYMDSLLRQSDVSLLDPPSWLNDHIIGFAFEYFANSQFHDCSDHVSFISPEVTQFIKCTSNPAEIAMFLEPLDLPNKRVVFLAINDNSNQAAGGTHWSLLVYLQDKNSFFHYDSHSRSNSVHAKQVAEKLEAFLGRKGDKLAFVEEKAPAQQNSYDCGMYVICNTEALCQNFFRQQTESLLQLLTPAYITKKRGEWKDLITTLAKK
# PPC-1+TRAIL kill – compounds killing PPC-1 cancer cells with TRAIL present, primary screen, TRAIL potentiator project, ATPLite luminescence, uHTS; PPC-1 cells + TRAIL, ATPLite viability luminescence; cell killing (% activity), % at 4 µM or 5 µM; 220,000 compounds, 0.41% hits;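 active = cell killing above 50% in the first pass at 4 µM, then a duplicate retest at 5 µM averaging 50% or more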;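 also: plate controls were cells with TRAIL plus DMSO for no effect and medium-only wells lacking cells for full effect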
# SENP8 block-2 – SENP8 protease inhibitors, primary screen, biochemical, luminescence; Sentrin-specific protease 8 (Homo sapiens), Q96LD8; purified SENP8, Z-RLRGG-aminoluciferin cleavage; inhibition, % at 10 µM; 330,000 compounds, 1.2% hits; in the data active = inhibition above about 50%
# TRAIL sens C8 – viability loss with TRAIL in NB7+C8 cells, primary screen, TRAIL sensitizer project, cell-based, ATPlite luminescence; inhibition (viability loss, TRAIL sensitization), % at 10 µM; 360,000 compounds, 1% hits;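 active = compounds causing at least 50% loss of cell viability in the single-dose screen, relative to plate controls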
# SENP8 confirm – SENP8 protease inhibitors, retest, confirmation, biochemical, luminescence, single concentration. shares compounds with SENP7 inh. Recombinant SENP8, Z-RLRGG-aminoluciferin luminescence, 60 min. inhibition, % at 12.5 µM. 6,200 compounds, 40% hits. AID 488912, 2010;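 active = mean inhibition across replicates above about 50%, limit read from the data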
# SENP6 confirm – SENP6 protease inhibitors, confirmation, biochemical, luminescence, single concentration; AID 488915, 2010; 6,200 compounds, 58% hits; inhibition, % at 12.5 µM; shares compounds with SENP7 inh; recombinant SENP6, Z-RLRGG-aminoluciferin luminescence
# SENP7 confirm – SENP7 protease inhibitors, retest, confirmation, biochemical, luminescence, single concentration; AID 488917, 2010; shares compounds with SENP7 inh; inhibition, % at 12.5 µM; recombinant SENP7, Z-RLRGG-aminoluciferin luminescence, 40 min; 6,200 compounds, 69% hits
# Casp3 SENP sel – caspase-3 protease inhibitors, confirmation, selectivity assay for SENP inhibitor project, biochemical, single concentration; inhibition, % at 12.5 µM; shares compounds with SENP7 inh; AID 488918, 2010; purified caspase-3, Z-DEVD-aminoluciferin luminescence, 60 min; 6,200 compounds, 60% hits;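 active = mean inhibition above about 50%, limit read from the data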;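 also: plate controls were enzyme with DMSO for no effect and wells without caspase-3 for full effect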
# SENP luc ctr – luminescence interference (SENP counter-screen); Pre-incubated SENP8/Z-RLRGG-aminoluciferin, luciferase luminescence interference; shares compounds with SENP7 inh; inhibition, % at 12.5 µM; 6,200 compounds, 39% hits;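 active = mean inhibition above about 50% when retested at one dose, limit read from the data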;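 also: plate controls were DMSO wells with completed reaction for no effect and substrate without enzyme for full effect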
# Active calls of the source: *; i = inactive; x = no result shown. Shown are actives, neighbours in structure and some others; about 3% of the full set was active somewhere.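 The calls were made as follows, unless noted: active = mean inhibition above about 50% in the one-dose retest (limit read from the data); inactive = the rest.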
SMILES,SENP6 block,SENP7 inh,SENP8 block-1,PPC-1+TRAIL kill,SENP8 block-2,TRAIL sens C8,SENP8 confirm,SENP6 confirm,SENP7 confirm,Casp3 SENP sel,SENP luc ctr
O=C(Nc1ccc2c(c1)CCC2)c1ccc(Br)o1,90*,89*,24,27,79*,18,88*,87*,99*,86*,87*
CC(=O)N1CCN(c2ccc(NCc3ccc(C)s3)cc2)CC1,6,-3,-114,10,-5,4,x,x,x,x,x
CC(C)(C)c1cc(C(=O)N/N=C/c2ccc(-c3ccccc3[N+](=O)[O-])o2)n[nH]1,52*,22,30,x,43,15,-6,3,-6,-12,-6
CCNC(=O)c1ccc(NC(=O)CC2SC(N3CCCC3)=NC2=O)cc1 (stereo not given),-2,18,4,x,4,3,x,x,x,x,x
Cc1ccc(/C=C/c2nnc(-c3cccc(C)c3)o2)cc1,80*,13,-273,4,68*,4,3,0,-2,-2,-3
O=C(NC1C(=O)NNC1c1ccccc1)c1ccc(F)cc1 (stereo not given),-9,6,38,14,3,6,x,x,x,x,x
Oc1ccc(-c2csc(-c3cccnc3)n2)c(O)c1,66*,55*,-74,1,35,24,44,42,82*,54*,58*
Cc1cc(O)c(C=Nc2ccc(N3CCOCC3)cc2)c(C)c1Cl,57*,82*,22,x,38,-1,10,11,8,28,3
N#CC(=C1CCCC1)c1nc(-c2cc3ccccc3oc2=O)cs1,-13,16,-297,23,-16,14,x,x,x,x,x
Nc1ccc2nc(-c3ccccc3)[nH]c2c1,70*,46,-318,38,34,26,61*,65*,89*,90*,76*
Cc1ccc(S(=O)(=O)NCC(=O)N2CCOCCOCCOCC2)cc1,4,7,7,x,-3,6,x,x,x,x,x
CCOC(=O)c1sc(NC(=O)c2cccs2)nc1C,x,x,-48,20,x,47,x,x,x,x,x
O=C(COC(=O)c1ccc(Br)o1)Nc1ncc([N+](=O)[O-])s1,74*,28,18,x,65*,0,69*,66*,86*,78*,73*
COc1ccc2nc(NC(=O)Nc3ccccc3OC)sc2c1,81*,93*,8,x,44,44,-8,-7,7,64*,-3
c1ccc(-c2cnc(-c3ccccc3)nc2)cc1,73*,90*,3,-2,62*,75*,11,17,7,9,8
CC(=O)Oc1ccccc1/C=C/c1nc2ccccc2c(=O)o1,76*,66*,-41,x,65*,82*,77*,74*,90*,94*,57*
O=C(c1ccco1)N1CCN(C(=S)Nc2ccc(Br)cc2Cl)CC1,-5,-7,9,x,-10,-7,x,x,x,x,x
CC(=O)Nc1ccc(NC(=O)Nc2ccccc2C)cc1,15,16,27,23,-2,-2,x,x,x,x,x
S=C(Nc1ccc(Cl)cc1)c1nc2ccccc2[nH]1,59*,33,9,26,41,69*,13,48,92*,71*,11
Cn1c(SCc2ccccc2Cl)nc2ccccc21,86*,67*,39,13,75*,18,-22,77*,95*,67*,66*
O=C(Nc1ccc(NC(=O)c2cccs2)c(Cl)c1)c1cccs1,63*,53*,3,x,50,-13,48,51*,80*,48,46
Cc1ccsc1/C=N/Nc1ccc(C(=O)O)cc1,97*,99*,-116,x,96*,8,99*,100*,103*,98*,98*
CC(=O)Nc1cccc(-c2csc(C(O)c3ccccc3)n2)c1 (stereo not given),x,x,1,x,x,-10,x,x,x,x,x
CCOc1ccc(OCc2ccc(C(=O)NN=Cc3ccc[nH]3)cc2)cc1,93*,93*,-338,x,71*,43,-1,0,3,16,29
COC(=O)c1sc(NC(=S)NC(=O)c2ccccc2Cl)nc1C,62*,27,13,24,36,39,-16,-20,-2,13,-1
SMILES,SENP6 block,SENP7 inh,SENP8 block-1,PPC-1+TRAIL kill,SENP8 block-2,TRAIL sens C8,SENP8 confirm,SENP6 confirm,SENP7 confirm,Casp3 SENP sel,SENP luc ctr
Cn1c2ccccc2c(=O)c2ccc(C#Cc3ccccn3)cc21,13,3,x,x,-12,x,x,x,x,x,x
CNC(=O)C1Cc2c(-c3ccc(Cl)cc3)ccnc2O1 (stereo not given),x,x,13,x,x,-25,x,x,x,x,x
C=CCNC(=O)c1ccc([N+](=O)[O-])c(Cl)c1,10,-8,6,4,-5,9,x,x,x,x,x
CC(=O)N1CC=C2C(C#N)=C(N)C(C#N)(C#N)[C@H](c3ccoc3)[C@H]2C1,11,-1,-164,5,-11,-10,x,x,x,x,x
O=C(NCc1ccc2c(c1)OCO2)c1ccccc1,-2,-7,2,-21,-14,18,x,x,x,x,x
CC(C)C[C@H]1CN(CCCC[C@@H]2CNC(=O)C(=O)N2CC2CCCCC2)C(=O)C(=O)N1CCC1CCCCC1,x,x,20,x,x,2,x,x,x,x,x
Cc1noc(C)c1C(=O)Nc1nc2ccc(S(C)(=O)=O)cc2s1,66*,62*,-183,x,38,54*,60*,56*,85*,85*,62*
COC(=O)CSc1nnc(C2COc3ccccc3O2)n1-c1ccccc1 (stereo not given),-4,76*,10,37,-1,-8,-8,-1,-5,-3,-5
CC(C)(C)c1cnnn1-c1ccc(/C=N/Nc2ccc([N+](=O)[O-])cc2)cc1,41,-7,-100,-10,64*,-3,4,3,-2,-2,-2
